PubChem BioAssay AID488841 (Sanford-Burnham Center for Chemical Genomics, 2010)
In all, about 1,400 compounds went through this assay and about 380 (27%) were called active. This is one part of the list. Unmarked numbers belong to inactive results.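 Rule for the calls: active = mean inhibition above 50% across duplicate retests at 10 µM; inactive = the rest.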

assay: inhibition of NALP1/ASC/caspase-1 reporter signal in yeast, confirmation, NALP1 inhibitor project, S. cerevisiae, luminescence, single concentration (AID 488841);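 note: plate controls were DMSO in galactose medium for no effect and cells in plain SD medium for full effect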; conditions: S. cerevisiae NALP1/ASC/Caspase-1 reporter, beta-gal luminescence; at 10 µM; hits give high values

| Compound | inhibition |
| --- | --- |
| O=C(c1ccco1)N1CCN(Cc2cn[nH]c2-c2cccc3ccccc23)CC1 | 25.2% |
| COc1ccc(CNC(=O)CCNS(=O)(=O)c2ccc(C)cc2)cc1 | 19.6% |
| O=C(Nc1ccccc1)N1CCc2ccccc2C1 | 62% (active) |
| CC(/C=N/NC(=O)CCn1nnc2ccccc21)=C\c1ccccc1 | 38.2% |
| COc1ccc(C(=O)NC(=S)Nc2ccccc2N2CCCCC2)cc1[N+](=O)[O-] | 51.9% (active) |
| CCOC(=O)CCCNC(=O)COC(=O)c1ccc(O)cc1 | 23.1% |
| O=C(/C=C/c1cccs1)c1cc(Br)ccc1OC(=O)N1CCOCC1 | 28.1% |
| C=C(C)COc1ccc2c(CC)cc(=O)oc2c1C | 63.1% (active) |
| Cc1cc(C)cc(N2C(=O)CC(Sc3ncn[nH]3)C2=O)c1 (stereo not drawn) | 62.3% (active) |
| Cc1ccc(N/C=C/C(=O)C(C)(C)C)c(O)c1 | 31.6% |
| Cc1nc([N+](=O)[O-])c(Br)n1CC(=O)c1ccc(Cl)cc1 | 37.6% |
| COC(=O)c1cc(=O)n(-c2ccccc2)c(=Nc2ccccc2)s1 | 49.4% |
| CCn1c(SCC(=O)Nc2oc(-c3ccccc3)c(-c3ccccc3)c2C#N)nnc1-c1cc(OC)cc(OC)c1 | 22.6% |
| COc1cc(/C=C2\SC(=Nc3ccc(F)cc3)N(c3ccc(F)cc3)C2=O)ccc1OCC(=O)O | 26.6% |
| O=C(Cc1ccc(Cl)cc1)Oc1cccc2cccnc12 | 27.7% |
| O=C(c1ccc(Br)o1)N(c1ccccn1)C1CCCCC1 | 41.8% |
| O=C(CSCc1cnn(-c2ccccc2)c1-n1cccc1)NCc1ccc2c(c1)OCO2 | 50% (active) |
| Cc1ccc(S(=O)(=O)NC2=NCN(CCOC(=O)c3ccc([N+](=O)[O-])cc3)CN2)cc1 | 22.2% |
| COc1cc(Cc2cnc(N)nc2N)cc(OC)c1OC | 24.9% |
| O=C(NCC1CCCO1)C(c1cccs1)N(Cc1cccs1)C(=O)Cn1nnc(-c2cccs2)n1 (stereo not drawn) | 28.1% |
| COc1cccc(-c2nn(C)c3sc(C(=O)N4CCOCC4)cc23)c1 | 35.3% |
| O=C(Nc1nc(-c2ccncc2)cs1)c1ccc(S(=O)(=O)N2CCOCC2)cc1 | 28.9% |
| O=C(CSC1=NS(=O)(=O)c2ccccc21)Nc1ccccc1 | 37% |
| O=[N+]([O-])c1ccc(OCC(O)CN2CCN(c3ccccc3F)CC2)cc1 (stereo not drawn) | 55.2% (active) |
| CCOC(=O)C1=Nc2ccccc2C1=[N+]=[N-] | 37.8% |
| O=C(Nc1nc(-c2ccccn2)cs1)c1ccc(Cl)s1 | 24.1% |

| Compound | inhibition |
| --- | --- |
| CCc1ccc(OCCNC(=O)OCc2ccccc2)cc1 | 48.8% |
| CCOc1cc(/C=N/NC(=O)c2nn(C)cc2Br)ccc1OCc1ccccc1Cl | 20.8% |
| CCOC(=O)c1c(/N=C/c2cc(OC)cc([N+](=O)[O-])c2O)sc(C)c1C | 44.5% |
| O=C(O)C1C2C=CC(C2)C1C(=O)NCc1ccc(Cl)c(Cl)c1 (stereo not drawn) | 33.5% |
| COC(=O)N/N=C/c1ccc(-c2cccc(Cl)c2)o1 | 68.8% (active) |
| Cc1ccc(Sc2nnc(Cc3ccccc3)c3ccccc23)cc1 | 38.2% |
| Cc1cccc(C)c1NC(=O)C(Cl)C(=O)c1ccccc1 (stereo not drawn) | 12.7% |
| O=C(N/N=C\c1cccc([N+](=O)[O-])c1O)C1COc2ccccc2O1 (stereo not drawn) | 56.7% (active) |
| COc1ccc(NC(=S)SC)cc1OC | 52.4% (active) |
| O=S(=O)(Cc1cc(Sc2ccccc2)nc(-c2ccccc2)n1)c1ccccc1 | 19.4% |
| O=C(N/N=C/c1ccc2c(c1)OCO2)c1cccs1 | 51.4% (active) |
| Cc1cc(N2CCOCC2)n2ncc(-c3ccccc3)c2n1 | 46.7% |
| Clc1ccc2c(N/N=C/c3ccc(Br)cc3)ccnc2c1 | 47.6% |
| CC1=C(OC(=O)c2ccc(Br)cc2)C(C)(C)C(c2ccccc2)OC1=O (stereo not drawn) | 24.7% |
| CCCOc1ccc(C(=O)NC(C)C(=O)O)cc1 (stereo not drawn) | 29.1% |
| O=C(Nc1nc2ccccc2s1)C1c2ccccc2Oc2ccccc21 | 45.9% |
| COc1cccc(CNC(=O)CSc2ccc(-c3ccncc3)nn2)c1 | 34.1% |
| CCn1c(COc2ccccc2C)nnc1SCC(=O)N1CCN(c2ccccc2)CC1 | 20.6% |
| CCCc1nn(C)c(C(=O)Nc2cccc(C)c2)c1Cl | 42.2% |
| COc1ccc(Nc2ccnc(Nc3ccc(OC)cc3)n2)cc1 | 55% (active) |
| CCOC(=O)N/N=C/c1ccc(N(CC)CC)cc1O | 52.4% (active) |
| O=C(CSCc1cccc(Cl)c1)Nc1ccccc1-c1ccccc1 | 35% |
| CCOC(=O)C[N+](CC)(CC)CC#Cc1ccccc1 | 15.1% |
| Cc1ccc(F)cc1NCC(=O)Nc1ccc(Br)cc1 | 47.6% |
| Cc1ccc2cc3cc(C(=O)NCCCN4CCc5ccccc5C4)oc3nc2c1 | 30.9% |
| COc1cccc(F)c1C(C[N+](=O)[O-])c1c(N)n(C)c(=O)n(C)c1=O (stereo not drawn) | 89.5% (active) |

| Compound | inhibition |
| --- | --- |
| CN(C)c1ccc(N2C(=O)CC(Sc3ccccc3C(=O)O)C2=O)cc1 (stereo not drawn) | 24.6% |
| COC(=O)Nc1sc2nc(C)cc(C)c2c1-n1cccc1 | 54% (active) |
| COc1ccccc1C(C[N+](=O)[O-])c1c(N)n(C)c(=O)n(C)c1=O (stereo not drawn) | 93.7% (active) |
| O=C1C=CC(=O)N1CCCCCCN1C(=O)C=CC1=O | 73.3% (active) |
| CS(=O)(=O)n1nc(-c2ccc(Cl)cc2)nc1SCc1ccccc1 | 36.2% |
| Cc1ccc(Oc2ccccc2/C=N/O)cc1 | 42.1% |
| CC1=C/C(=N\OS(=O)(=O)c2ccccc2)C(C(C)C)=CC1=O | 88.5% (active) |
| O=C1/C(=C/c2ccco2)Cc2ccccc21 | 38.1% |
| CS(=O)(=O)N(CC(=O)Nc1ccccc1Sc1ccccc1)C1CCCCC1 | -0.35% |
| Cc1ccc2nc(NC(=O)c3ccc4ncsc4c3)sc2c1 | 30.2% |
| c1ccc2sc(Sc3ncnc4sccc34)nc2c1 | 44.2% |
| O=C1CN(c2nnnn2-c2ccccc2)CCN1 | 35% |
| c1csc(C2Nc3ccccc3-c3nc4ccccc4n32)c1 (stereo not drawn) | 31.5% |
| CC1CCCN(c2nc(NCc3ccco3)nc(N)c2[N+](=O)[O-])C1 (stereo not drawn) | 55.1% (active) |
| O=C1N/C(=N\N=C\c2cccnc2)SC1Cc1ccc(SC(F)F)cc1 (stereo not drawn) | 24.2% |
| CSc1sc(C(=O)N2CCc3ccccc32)cc1S(=O)(=O)C(C)C | 20.9% |
| O=S(=O)(Nc1ccc(-n2cccc2)cc1)c1ccc(Cl)cc1Cl | 52.4% (active) |
| N#CC(C#N)=c1ccc2c(c1)N1C3=C(CCCC3)CC3CCCCC31N=2 (stereo not drawn) | 7.95% |
| COC(=O)c1c(NC(NC(=O)C(C)C)C(Cl)(Cl)Cl)sc2c1CCC2 (stereo not drawn) | 21% |
| N/C(Cc1ccc(Cl)cc1)=N\OC(=O)C1CCCCC1 | 46.6% |
| O=C(/C=C\Nc1cccc(F)c1)c1cccs1 | 31.6% |
| O=[N+]([O-])c1ccc(N2CCN(C(=S)Nc3ccccc3)CC2)cc1 | 32% |
| O=C(Nc1ccc(-c2cn3ccccc3n2)cc1)c1ccco1 | 76.8% (active) |
| CC(C)CN=Cc1c(O)c([N+](=O)[O-])cc2oc3c(c12)CCCC3 | 35.5% |
| O=C(NC(N1CCOCC1)C(Cl)(Cl)Cl)c1ccc(Br)cc1 (stereo not drawn) | -17.9% |
| C=C(C)C1CC=C(C)/C(=N/NC(=O)c2ccoc2C)C1 (stereo not drawn) | 27.2% |

| Compound | inhibition |
| --- | --- |
| COC(=O)N/N=C(\C)c1ccc2ccccc2c1OC(F)F | 55.9% (active) |
| Cc1ccc(-c2csc(NC(=O)c3ccc(F)cc3)c2C(=O)O)cc1 | 89.8% (active) |
| CCOc1ccc(C(=O)NC(=S)Nc2ccccc2N2CCCCC2)cc1[N+](=O)[O-] | 43.9% |
| CC1CCCC/C1=N\Nc1ccc(S(N)(=O)=O)cc1[N+](=O)[O-] (stereo not drawn) | 30.3% |
| Cc1ccc(-c2nc3cnccn3c2Nc2c(C)cccc2C)o1 | 58.9% (active) |
| CN1CCN(C(=S)Nc2ccc(Cl)c(Cl)c2)CC1 | 24.9% |
| Cc1ccccc1N=C/C=C1\N(C)c2ccccc2C1(C)C | 31.9% |
| Cc1ccc(C(=O)Nc2ccc3nc(C)sc3c2)s1 | 77% (active) |
| O=S(=O)(NC1CCCCC1)c1ccc(F)c2ccccc12 | 51.6% (active) |
| COC(=O)c1ccccc1NC(=O)C1CCCN(S(=O)(=O)c2ccc(OC)cc2)C1 (stereo not drawn) | 66.3% (active) |
| Cc1ccc(Nc2nnc(SCC(=O)Nc3ccc(S(=O)(=O)N4CCOCC4)cc3)s2)cc1 | 18.2% |
| O=c1cc(CSc2ccc(Cl)cc2)[nH]c2[nH]n(-c3ccccc3)c(=O)c12 | 29.9% |
| COc1ccc(OC)c(NC(=O)c2sc3nc(Cc4ccccc4)cc(C(F)(F)F)c3c2N)c1 | 23.5% |
| COc1cc(C(=O)CCN2CCC(c3ccccc3)C2)cc(OC)c1OC (stereo not drawn) | 41% |
| Cn1c(=O)c2c(nc(Sc3ncccn3)n2Cc2ccccc2Cl)n(C)c1=O | 29.4% |
| O=C(NC(Nc1nc2ccc([N+](=O)[O-])cc2s1)(C(F)(F)F)C(F)(F)F)c1ccccc1Cl | 99.5% (active) |
| CC(C)NC(=O)/C(C#N)=C/c1cccc(NC(=O)c2ccccc2Cl)c1 | 41.1% |
| CC(C)NC(=O)c1ccc(COCC(F)(F)F)cc1 | 41.5% |
| COc1ccc2nc3oc(C(=O)Nc4ccc(OC)c(OC)c4)cc3cc2c1 | 23.6% |
| Cc1ccc(/C(N)=N/OC(=O)c2cccs2)cc1 | 57.2% (active) |
| CC1CCN(CCOc2ccc(Cl)c(Cl)c2)CC1 | 43.7% |
| CNC(=O)C(NC(=O)c1ccccc1)=C(C)C | 30.4% |
| O=[N+]([O-])c1cc2oc3c(c2c(C=NCc2ccccc2)c1O)CCCC3 | 34.6% |
| O=C(CCSCc1cccc(Cl)c1)NCCc1ccccc1 | 45.4% |
| O=C(c1cccc([N+](=O)[O-])c1)n1nc(-c2ccccc2)nc1NCc1ccccc1 | 37% |
